# Compound activity as filed in PubChem BioAssay.
# This is a sample that favours compounds with a hit; in the whole collection about 2.6% have one here.
# AI-2 QS mod: Vibrio harveyi AI-2 quorum sensing modulators, primary screen, JMH597 strain, luminescence/OD600 ratio; activity change, % at 7.5 µM; 0.4% of 300,000 active; AID 2094, 2009; Vibrio harveyi JMH597 AI-2 luminescence/OD600 ratio, 9 h; active compounds read low; strain lacks LuxN and CqsS sensors; 0 = neutral-control median; in the data active = activity change below about -75%, passing the limit was not always enough;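 also: luminescence divided by OD600 gain over 9 h not by final OD600 alone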
# PHOSPHO1 inh: PubChem AID 1565 | Phosphoethanolamine/phosphocholine phosphatase (Homo sapiens), Q8TCT1 | recombinant PHOSPHO1, absorbance phosphatase assay | inhibition, % at 13.3 µM | 1.1% of 290,000 active; in the data active = inhibition above about 60%
# Target sequence (Q8TCT1 whole entry, looked up): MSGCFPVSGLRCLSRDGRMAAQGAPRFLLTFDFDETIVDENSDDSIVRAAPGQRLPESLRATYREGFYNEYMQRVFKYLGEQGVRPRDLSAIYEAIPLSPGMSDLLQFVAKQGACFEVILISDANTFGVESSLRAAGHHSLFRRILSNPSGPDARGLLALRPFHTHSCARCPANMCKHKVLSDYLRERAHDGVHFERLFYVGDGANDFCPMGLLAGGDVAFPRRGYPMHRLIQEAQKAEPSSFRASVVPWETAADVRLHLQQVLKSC
# ABCB6 inh MLPCN: ABCB6 transporter inhibitors, primary screen, K562-ABCB6 cells, flow cytometry, MLPCN library. AID 602162, 2011. K562-ABCB6 porphyrin accumulation, 1 h; active compounds read low. ATP-binding cassette sub-family B member 6 (Homo sapiens), Q9NP58. fluorescence ratio to DMSO, % at 10 µM. 0.19% of 360,000 active;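 active = fluorescence ratio to DMSO below 75%, the collection mean minus 3 SD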;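 also: signal is porphyrin accumulated inside mitochondria; 100% equals median channel fluorescence of DMSO control wells; lower ratio means ABCB6 inhibition with less porphyrin fluorescence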
# PABP polyA inh: PABP poly(A) RNA binding inhibitors, primary screen, biochemical, fluorescence polarization, uHTS. 1% of 290,000 active. calls only at 35 µM;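 also: calls also rest on retests at 20 µM and on dose response follow-up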
# eIF4H FP inh: human eIF4H binding inhibitors, primary screen, translation initiation inhibitor project, biochemical, uHTS, fluorescence polarization; 0.94% of 290,000 active; inhibition, % at 35 µM; eIF4H fluorescence polarization binding assay; Eukaryotic translation initiation factor 4H (Homo sapiens), Q15056; AID 2012, 2009;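 also: calls also rest on retests at 20 µM and on dose response follow-up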
# PABP1 MLLE inh: inhibitors of PABP1 MLLE–PAM2 peptide binding, primary screen, biochemical, fluorescence polarization, FITC-PAM2, GST-MLLE | Polyadenylate-binding protein 1 (Homo sapiens), P11940 | inhibition, % at 20 µM | 0.36% of 360,000 active; in the data active = inhibition above about 35%, passing the limit was not always enough;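 also: plate controls were DMSO wells with GST-MLLE for no effect and wells lacking GST-MLLE protein for full effect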
# The depositor's hits bear a star; i = inactive; nt = no result shown; + = active, no number; ! = a repeat was not active. Unless noted, no rule for the calls is given here.
SMILES,AI-2 QS mod,PHOSPHO1 inh,ABCB6 inh MLPCN,PABP polyA inh,eIF4H FP inh,PABP1 MLLE inh
CC(C)n1c(=S)[nH]c2c1c(=O)[nH]c(=O)n2C,11.5,62.0*,100.0,i,10.3,-29.8
COc1ccccc1Nc1nc(N)nc(CN2CCCCC2)n1,25.0,9.1,97.0,+,2.7*,-10.1
O=C1c2c(O)cccc2Cc2cccc(O)c21,nt,nt,105.0,nt,nt,46.2*
Cc1[nH]c2ccccc2c1NC(=O)CN1CCN(Cc2ccc3c(c2)OCO3)CC1,34.1,97.1*,nt,i,16.4,nt
c1ccc2c(-c3nnc(SCc4cn5ccccc5n4)o3)c[nH]c2c1,18.5,85.0*,nt,i,6.9,-128.0
COCCN(C(=O)c1cccc(OC)c1)c1nnc(-c2ccncc2)s1,18.8,1.4,96.0,i,-3.5,0.7
O=C(O)CCC(C(=O)O)n1c(O)c(C2=c3ccccc3=NC2=O)sc1=S (stereo not given),9.9,11.4,97.0,i,-2.8,39.7*
Cn1c(N)c(C(=O)COC(=O)c2cc(-c3ccco3)nc3ccccc23)c(=O)n(Cc2ccccc2)c1=O,22.0,-8.6,nt,i,70.3,nt
COC(=O)C1=C(C)N=c2s/c(=C/c3ccoc3)c(=O)n2C1c1ccccc1 (stereo not given),29.8,-55.2,234.0,+,83.0*,-115.3
CC(C)Oc1cc(F)ccc1-c1cc(C(=O)NCCc2ccncc2)[nH]n1,nt,nt,92.0,nt,nt,5.0
Cc1ccccc1S(=O)(=O)NC(=O)C1(C)CCN1C(=O)C1(c2ccc(Cl)cc2)CCC1 (stereo not given),nt,nt,93.0,nt,nt,-5.3
COc1ccccc1CNC(=O)c1ccc2nc(C)c(N(C)Cc3ccc(NC(C)=O)cc3)n2c1,nt,nt,90.0,nt,nt,14.2
O=C(NC1CCCC1)c1ccc2nc[nH]c2c1,4.7,-14.2,99.0,i,0.9,1.4
COC(=O)c1c(NC(=O)C2C3CCC(O3)C2C(=O)O)sc2c1CCCCCC2 (stereo not given),10.1,-6.2,97.0,i,-3.1,17.0
Cc1ccc(-n2c(C)cc(/C=c3/sc4nc5ccccc5n4c3=O)c2C)cc1,8.2,61.5*,nt,i,20.8,nt
CCCCCn1nc(C(=O)OCC(=O)c2c(N)n(C)c(=O)n(C)c2=O)c2ccccc2c1=O,14.1,12.5,92.0,i,3.9,-17.9
CCOC(=O)c1c(C2COc3ccccc3O2)csc1NC(=O)c1ccco1 (stereo not given),30.3,86.0*,94.0,i,1.6,27.5
NC(=O)c1sc2nc(-c3ccco3)ccc2c1N,29.1,40.3,109.0,+,91.9*,-1.7
Cn1nc(C(F)(F)F)c(C(=O)Nc2ccc(F)cc2F)c1Oc1cccc(Cl)c1,21.3,7.2,97.0,i,-6.9,-7.7
C(=NNc1nnn(Cc2ccccc2)n1)c1ccccc1,nt,nt,100.0,nt,nt,12.7
COc1cc(C(=S)N2CCOCC2)cc(OC)c1OS(=O)(=O)c1ccc(C)cc1,4.4,29.5,99.0,i,-1.0,42.2*
O=C(Nc1cccc(Cl)c1Cl)c1csc([C@H]2C[C@H](O)[C@@H](CO)O2)n1,nt,nt,97.0,nt,nt,5.2
CC(C)(C)NC(=O)C1(C)CCC(=O)N1C1CCN(Cc2ccccc2)CC1 (stereo not given),nt,nt,102.0,nt,nt,2.2
COc1ccccc1Nc1nc(N)nc(CN2CCN(Cc3ccccc3)CC2)n1,18.3,-13.6,101.0,i,4.5,9.5
O=C(NC(=S)NNC(=O)c1ccccc1O)c1ccc([N+](=O)[O-])cc1,15.1,14.1,99.0,i,3.3,40.5*
SMILES,AI-2 QS mod,PHOSPHO1 inh,ABCB6 inh MLPCN,PABP polyA inh,eIF4H FP inh,PABP1 MLLE inh
Cc1ccc(Sc2cnc(N)nc2C)cc1,14.3,47.6,97.0,+,+,2.0
CCN1CCc2c(C#N)c(N3CCOCC3)nc(NCc3ccccc3)c2C1,5.3,14.5,92.0,i,27.8,3.0
CCCc1nc2c(Cl)cc(C(F)(F)F)cn2c1Cc1ccc(OC)cc1C,nt,nt,124.0,nt,nt,nt
COc1ccc(/C(C)=N/N=C(\C)c2ccc(OC)cc2OC)c(OC)c1,7.5,3.4,94.0,i,-5.4,2.3
COc1cc(CN2C[C@@H](CO)O[C@@H](n3cnc4c(NCCN(C)C)ncnc43)C2)cc(OC)c1OC,nt,nt,92.0,nt,nt,3.3
Cc1ccc(/C=c2/sc3nnc(-c4ccccc4Cl)n3c2=O)o1,0.4,92.3*,101.0,i,-1.0,-13.2
